Screening data: PubChem BioAssay, Milwaukee Institute for Drug Discovery
HCV NS3h FP: HCV NS3 helicase inhibitors, primary screen, biochemical, fluorescence polarization, ChemBridge library. Hepatitis C virus NS3 helicase. NS3h Cy5-dT15 DNA binding. inhibition, % at 100 µM. 1.6% of 16,000 active. AID 687043, 2013;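 active means inhibition above the average over every tested compound plus 3 SD, cut at about 40% in these data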
Cy5 interf NS3h: Cy5 fluorescence quenchers or enhancers, artefact control for HCV NS3 helicase inhibitor project, biochemical, ChemBridge library, Cy5 readout. Cy5-dT15 DNA with NS3h, fluorescence interference; actives lie on both sides; signal over control mean, under 1 quenches. 6% of 16,000 active. fluorescence interference ratio at 100 µM. AID 720488, 2013;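 active means compound fluorescence over control fluorescence at most 0.8, a quencher, or at least a set upper limit, an enhancer; inactive means ratio between 0.8 and the set upper limit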
Active calls of the source: *. Hits are enriched below; roughly 6.9% of the tested compounds scored in any of these assays.

SMILES | HCV NS3h FP | Cy5 interf NS3h
Cc1ccc(C2=[N+]([O-])C3(CCCCC/C3=N/NC(N)=S)N(O)C2(C)C)o1 (stereo not drawn) | -1 | 0.97
CCOc1ccccc1NC(=O)CN(c1ccc(C)cc1)S(=O)(=O)c1ccc(OC)c(OC)c1 | 15 | 0.97
O=C(Nc1ccc(F)c([N+](=O)[O-])c1)c1ccc(Br)o1 | 6 | 1
O=S(=O)(Nc1ccc(Br)cc1)c1ccc(Cl)cc1 | 10 | 0.79*
COc1ccc(C(=O)n2c(C)nc3ccccc32)cc1[N+](=O)[O-] | 0 | 1.1
COC(=O)COc1ccc(/C=C2\C(=O)NC(=O)N(c3cc(C)cc(C)c3)C2=O)cc1OC | 1 | 1
Cc1ccc(NC(=O)/C(=C/c2ccccc2)c2ccccc2)cc1C | 14 | 0.65*
COc1ccc(N2C(=O)c3ccc(OCCOc4ccc5c(c4)C(=O)N(c4ccc(OC)cc4)C5=O)cc3C2=O)cc1 | 2 | 0.64*
COC(=O)c1cnn2c(C(F)(F)F)cc(-c3ccccc3)nc12 | 10 | 1
C=C1c2ccc(C)cc2NC(=O)N1c1cccc(Cl)c1 | 8 | 0.92
COc1ccc(CCNC(=O)c2ccc(N(Cc3ccc(Cl)cc3)S(C)(=O)=O)cc2)cc1OC | 8 | 0.75*
COCCCN1C(=O)/C(=C/c2ccc(N(C)C)cc2)SC1=S | 31 | 1
Cc1ccc2nc3nc(C)cc(C)c3c(N)c2c1 | -5 | 0.71*
Cc1c(Cl)cccc1NC(=O)c1cc2nc(-c3cccs3)cc(C(F)(F)F)n2n1 | -10 | 1.1
CN1C(=O)C(=Cc2ccc(-c3ccccc3C(=O)O)o2)C(=O)N(C)C1=O | 39 | 1.1
Nc1cccc(C(=O)Nc2ccccc2)c1 | 1 | 0.99
O=C1NN(c2ccccc2)C(=O)/C1=C/c1ccc(OCc2ccccc2F)cc1 | 14 | 1
COc1ccccc1N1C(=O)C(=Cc2cccn2C)C(=O)NC1=S | 44* | 0.68*
CCN(CC)C(=S)SCC(=O)Nc1cc(C)ccc1C | 16 | 1
O=[N+]([O-])c1cccc(S(=O)(=O)Nc2ccc(O)c(Cl)c2)c1 | 5 | 0.83
CCCOc1ccc(C(=O)Nc2ccccc2C(=O)O)cc1 | 1 | 1.1
CC(NC(=O)c1ccccc1NC(=O)c1ccccc1F)c1ccccc1 (stereo not drawn) | 14 | 1
O=C(c1nn2c(c1Cl)NC(c1cccs1)CC2C(F)(F)F)N1CCOCC1 (stereo not drawn) | 1 | 0.67*
O=C(c1ccccc1)N1CCN(C(=O)c2nn3c(C(F)(F)F)cc(-c4cccs4)nc3c2Br)CC1 | 10 | 0.71*
O=C(NC(=S)Nc1ccc([N+](=O)[O-])cc1Cl)c1ccco1 | 2 | 0.93
SMILES | HCV NS3h FP | Cy5 interf NS3h
NC(=O)c1ccc[n+](CC(=O)c2cc3ccccc3oc2=O)c1 | -7 | 0.6*
COc1ccc(OC)c(C2C3=C(CC(C)(C)CC3=O)OC3=C2C(=O)CC(C)(C)C3)c1 | 3 | 1.1
COCCNC(=S)Nc1ccc(OC)cc1 | 8 | 0.77*
O=C(c1ccccc1O)N1N=C(c2ccc(Br)cc2)CC1(O)C(F)(F)F (stereo not drawn) | 5 | 0.92
O=C(Nc1cc(Cl)ccc1Cl)c1ccc(-c2ccc(Cl)cc2)o1 | 2 | 1.1
COc1ccc(OC)c(NC(=O)CN(c2ccc(C)cc2)S(=O)(=O)c2ccc(OC)c(OC)c2)c1 | -7 | 0.94
Cc1ccc(OCCNC(=O)Cc2cccc3ccccc23)cc1 | 12 | 0.97
O=C(Nc1cccc(-c2nc3cc(Cl)ccc3o2)c1)c1ccc2c(c1)OCCO2 | 11 | 0.71*
Cc1cc(Cl)ccc1OCC(=O)Nc1ccc(Cl)cn1 | 11 | 1
Cc1ccccc1OCCNC(=O)Cc1cccc2ccccc12 | 20 | 0.99
CC(=O)Nc1cccc(C(=O)/C=C/c2ccc(/C=C/C(=O)c3cccc(NC(C)=O)c3)cc2)c1 | 14 | 1.2
CSc1ccc(CN2CCN(Cc3ccc4ccccc4c3)CC2)cc1 | -10 | 0.95
O=C(COc1ccccc1[N+](=O)[O-])Nc1ccc2oc(-c3ccccc3Br)nc2c1 | -20 | 1.1
Cc1ccc(/C=C2/NC(=S)NC2=O)s1 | 20 | 1.1
CS(=O)(=O)N(Cc1ccccc1)c1ccccc1C(=O)Nc1cccc(C(F)(F)F)c1 | 15 | 0.98
COc1ccc(CC(=O)NCC2CCCO2)cc1OC (stereo not drawn) | 1 | 1.1
Nc1nc2c(s1)-c1ccccc1CC2 | 29 | 1.2*
COc1ccc(C(=O)N2CCN(c3ccc(F)cc3)CC2)cc1[N+](=O)[O-] | -4 | 0.92
CN(Cc1ccccc1)C(=O)c1nn2c(C(F)(F)F)cc(-c3ccccc3)nc2c1Cl | 8 | 0.61*
Cc1ccc(CN2CCN(/N=C\c3cc([N+](=O)[O-])ccc3Cl)CC2)cc1 | 15 | 1
CCOc1c(Br)cc(/C=C2\C(=O)NC(=O)N(c3cccc(C)c3)C2=O)cc1OC | 6 | 0.88
O=C1c2ccc(Oc3cccc([N+](=O)[O-])c3)cc2C(=O)N1c1ccncc1 | 6 | 0.9
O=C(/C=C/c1ccco1)Nc1ccc(Br)cn1 | -2 | 0.95
O=C(CSc1nnc(Cc2ccccc2)o1)c1ccc(Cl)cc1 | 14 | 1
CCN(CC)CCN1C(=O)C(O)=C(C(=O)/C=C/c2ccccc2)C1c1ccc(OC)cc1 (stereo not drawn) | 26 | 1.2*
SMILES | HCV NS3h FP | Cy5 interf NS3h
[O-][n+]1cc(O)c(Br)c2ccccc21 | 11 | 0.7*
COCCN1C(=O)/C(=C/c2ccc3c(c2)OCO3)SC1=S | 20 | 1
Cc1ccc(C)c(NC(=O)c2ccc([N+](=O)[O-])cc2)c1 | 8 | 0.69*
CCOC(=O)c1c(NC(=O)Cn2nc(C(F)(F)F)cc2C)sc2c1CCC(C)C2 (stereo not drawn) | 6 | 0.98
O=C(O)CCC(C(=O)O)N1C(=O)/C(=C\C(Cl)=C/c2ccc([N+](=O)[O-])cc2)SC1=S (stereo not drawn) | 12 | 0.63*
CC(=O)c1ccc(N2C(=O)c3ccc(-c4nc5ccccc5c(=O)o4)cc3C2=O)cc1 | -2 | 1.1
O=C(Nc1ccc(Br)cn1)c1cc2n(n1)C(C(F)(F)F)CC(c1ccccc1)N2 (stereo not drawn) | 24 | 0.7*
Cc1ccc(SCCc2ccncc2)cc1 | -3 | 0.99
Clc1ccc(Cl)c(OCCOCCN2CCOCC2)c1 | -24 | 1.1
COc1ccc(C(=O)N2CCN(S(C)(=O)=O)CC2)cc1 | -2 | 1.1
COc1ccc(CNC(=O)C(=O)NCc2ccccc2)cc1 | 10 | 0.73*
O=C(O)/C=C/C(=O)NNC(=O)c1ccc(O)cc1 | -6 | 1
O=C1C(=Cc2ccc(Cl)cc2)C(=O)c2ccccc21 | 0 | 1
COc1ccc(NC(=O)C(=O)NCCN2CCN(C(=O)c3ccccc3Cl)CC2)cc1 | 4 | 0.99
CC(C)OC(=O)c1cc2nc(-c3cccs3)cc(C(F)(F)F)n2n1 | 10 | 0.66*
O=C(Cc1ccc(F)cc1)NCC1CCCO1 (stereo not drawn) | 4 | 0.75*
Cc1ccc(S(=O)(=O)N(C)CCCC(=O)Nc2cccc(C)c2C)cc1 | 3 | 0.98
O=C(c1ccccc1Cl)N1CCN(c2ccc(Cl)cc2[N+](=O)[O-])CC1 | 16 | 0.92
CCOCCOC(=O)c1ccc(NC(=O)/C=C/c2ccc(OC)c(Br)c2)cc1 | 6 | 1
O=C(O)CC(C(=O)O)c1c[nH]c2ccccc12 (stereo not drawn) | -5 | 1.1
Cc1ccc(C(=O)NC(NC(=S)Nc2cc(C)ccc2C)C(Cl)(Cl)Cl)cc1 (stereo not drawn) | 3 | 0.64*
